Results taken from PubChem BioAssay (EPA / NIEHS).
The source made the active and inactive calls. How the source made its calls: active means hit-call score of the fitted dose curve at least 0.9, where 1 is the maximum; inactive means score below 0.9.

Experiments:
[1] = read-out: Tissue plasminogen activator (tPA), PLAT (gene 5327); assay: BSK_BE3C_tPA: BioMAP Diversity Plus: BE3C Assay for Tissue plasminogen activator (tPA) Biomarker Activity (AID 2283041); settings: primary human bronchial epithelial cells; actives raise or lower the signal
In short: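 Human primary bronchial epithelial cells were dosed with chemical and tPA biomarker levels measured by ELISA 24 hours later. Activity was fitted bidirectionally against DMSO as negative control and baseline.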

[2] = read-out: Interleukin-8 (IL8), CXCL8 (gene 3576); assay: BSK_CASM3C_IL8: BioMAP Diversity Plus: CASM3C Assay for Interleukin-8 (IL8) Biomarker Activity (AID 2283042); settings: primary human coronary artery smooth muscle cells; actives raise or lower the signal;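 further: IL-8 protein level quantified by ELISA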
[3] = read-out: Human Leukocyte Antigen - DR isotype (HLADR), HLA-DRA (gene 3122); assay: BSK_CASM3C_HLADR: BioMAP Diversity Plus: CASM3C Assay for Human Leukocyte Antigen - DR isotype (HLADR) Biomarker Activity (AID 2283043); settings: primary human coronary artery smooth muscle cells; actives raise or lower the signal;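 further: cell-surface HLA-DR protein level quantified by ELISA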
[4] = read-out: Macrophage colony-stimulating factor (MCSF), CSF1 (gene 1435); assay: BSK_CASM3C_MCSF: BioMAP Diversity Plus: CASM3C Assay for Macrophage colony-stimulating factor (MCSF) Biomarker Activity (AID 2283044); settings: primary human coronary artery smooth muscle cells; actives raise or lower the signal;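 further: M-CSF protein amount quantified by ELISA after 24 h exposure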
[5] = read-out: Low-density lipoprotein receptor (LDLR), LDLR (gene 3949); assay: BSK_CASM3C_LDLR: BioMAP Diversity Plus: CASM3C Assay for Low-density lipoprotein receptor (LDLR) Biomarker Activity (AID 2283045); settings: primary human coronary artery smooth muscle cells; actives raise or lower the signal;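 further: LDLR protein level on the cell surface quantified by ELISA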
[6] = read-out: Monocyte Chemoattractant Protein-1 (MCP1), CCL2 (gene 6347); assay: BSK_CASM3C_MCP1: BioMAP Diversity Plus: CASM3C Assay for Monocyte Chemoattractant Protein-1 (MCP1) Biomarker Activity (AID 2283046); settings: primary human coronary artery smooth muscle cells; actives raise or lower the signal;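 further: MCP-1 level quantified by ELISA 24 h after dosing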
[7] = BSK_CASM3C_Proliferation: Cell Proliferation Assessment in the BioMAP Diversity Plus: CASM3C Assay (AID 2283047); settings: primary human coronary artery smooth muscle cells;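 further: sulforhodamine B total protein stain as relative cell number at 560 nm; sub-confluent cells exposed 48 h before staining; fitted both ways against DMSO so gain or loss of cell number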
[8] = read-out: Monokine induced gamma interferon (MIG), CXCL9 (gene 4283); assay: BSK_CASM3C_MIG: BioMAP Diversity Plus: CASM3C Assay for Monokine induced gamma interferon (MIG) Biomarker Activity (AID 2283048); settings: primary human coronary artery smooth muscle cells; actives raise or lower the signal;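 further: MIG protein level measured by ELISA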
[9] = read-out: serum amyloid A (SAA), SAA1 (gene 6288); assay: BSK_CASM3C_SAA: BioMAP Diversity Plus: CASM3C Assay for serum amyloid A (SAA) Biomarker Activity (AID 2283049); settings: primary human coronary artery smooth muscle cells; actives raise or lower the signal;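 further: SAA protein level quantified by ELISA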
[10] = BSK_CASM3C_SRB: Viability Assessment in the BioMAP Diversity Plus: CASM3C Assay (AID 2283050); settings: primary human coronary artery smooth muscle cells;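 further: total protein by SRB staining as cytotoxicity measure in parallel cultures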
[11] = read-out: Thrombomodulin, THBD (gene 7056); assay: BSK_CASM3C_Thrombomodulin: BioMAP Diversity Plus: CASM3C Assay for Thrombomodulin Biomarker Activity (AID 2283051); settings: primary human coronary artery smooth muscle cells; actives raise or lower the signal;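 further: thrombomodulin protein level measured by ELISA 24 h after dosing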
[12] = read-out: Tissue Factor, F3 (gene 2152); assay: BSK_CASM3C_TissueFactor: BioMAP Diversity Plus: CASM3C Assay for Tissue Factor Biomarker Activity (AID 2283052); settings: primary human coronary artery smooth muscle cells; actives raise or lower the signal;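 further: cell surface tissue factor protein level read by ELISA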
[13] = read-out: Interferon-gamma inducible Protein 10 (IP10), CXCL10 (gene 3627); assay: BSK_hDFCGF_IP10: BioMAP Diversity Plus: hDFCGF Assay for Interferon-gamma inducible Protein 10 (IP10) Biomarker Activity (AID 2283053); settings: primary human foreskin fibroblasts; actives raise or lower the signal
In short: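 Human foreskin fibroblast primary cells (hDFCGF system) were dosed with chemical and assayed at 24 h; IP-10 measured by ELISA. Activity fitted bidirectionally relative to DMSO negative control as baseline.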

[14] = read-out: Urokinase-type plasminogen activator receptor (uPAR), PLAUR (gene 5329); assay: BSK_CASM3C_uPAR: BioMAP Diversity Plus: CASM3C Assay for Urokinase-type plasminogen activator receptor (uPAR) Biomarker Activity (AID 2283054); settings: primary human coronary artery smooth muscle cells; actives raise or lower the signal;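 further: cell-surface uPAR protein level quantified by ELISA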
[15] = read-out: Vascular cell adhesion molecule 1 (VCAM1), VCAM1 (gene 7412); assay: BSK_CASM3C_VCAM1: BioMAP Diversity Plus: CASM3C Assay for Vascular cell adhesion molecule 1 (VCAM1) Biomarker Activity (AID 2283055); settings: primary human coronary artery smooth muscle cells; actives raise or lower the signal;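 further: VCAM-1 protein level quantified by ELISA on the cells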
[16] = read-out: Collagen III, COL3A1 (gene 1281); assay: BSK_hDFCGF_CollagenIII: BioMAP Diversity Plus: hDFCGF Assay for Collagen III Biomarker Activity (AID 2283056); settings: primary human foreskin fibroblasts; actives raise or lower the signal
In short: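 Response relative to DMSO, fitted in both directions, reflects ELISA-measured collagen III in human primary skin fibroblasts 24 h after compound addition.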

[17] = read-out: Epidermal growth factor receptor (EGFR), EGFR (gene 1956); assay: BSK_hDFCGF_EGFR: BioMAP Diversity Plus: hDFCGF Assay for Epidermal growth factor receptor (EGFR) Biomarker Activity (AID 2283057); settings: primary human foreskin fibroblasts; actives raise or lower the signal
In short: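 Primary human foreskin fibroblasts were exposed to compound for 24 h, after which cell-surface EGFR was quantified by ELISA. Activity was fitted bidirectionally against the DMSO negative control as baseline.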

[18] = read-out: Interleukin-8 (IL8), CXCL8 (gene 3576); assay: BSK_hDFCGF_IL8: BioMAP Diversity Plus: hDFCGF Assay for Interleukin-8 (IL8) Biomarker Activity (AID 2283058); settings: primary human foreskin fibroblasts; actives raise or lower the signal
In short: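 Fibroblast monolayers (human foreskin, hDFCGF) received test chemical for 24 h before ELISA detection of IL-8; either increases or decreases relative to DMSO count as activity.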

[19] = BSK_hDFCGF_Proliferation: Cell Proliferation Assessment in the BioMAP Diversity Plus: hDFCGF Assay (AID 2283059); settings: primary human foreskin fibroblasts;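 further: curves fitted for both rise and fall of signal versus DMSO baseline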
In short: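 Primary human foreskin fibroblasts, sub-confluent; […]; 10% TCA fix, 0.1% SRB stain, A560 total protein. Gain/loss fitted bidirectionally vs DMSO control.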

[20] = read-out: Macrophage colony-stimulating factor (MCSF), CSF1 (gene 1435); assay: BSK_hDFCGF_MCSF: BioMAP Diversity Plus: hDFCGF Assay for Macrophage colony-stimulating factor (MCSF) Biomarker Activity (AID 2283060); settings: primary human foreskin fibroblasts; actives raise or lower the signal
In short: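 fibroblasts (human foreskin, primary), 24 h post-dose; M-CSF by ELISA; bidirectional fit, DMSO = baseline.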

Measured: AC50

Oc1cccc2cccnc12
active: [1] 2.07 µM | [3] 3.97 µM | [7] 5.5 µM | [11] 4.74 µM | [13] 0.206 µM | [16] 3.47 µM | [17] 0.275 µM | [19] 0.852 µM | [20] 0.301 µM
inactive: [2] | [4] | [5] | [6] | [8] | [9] | [10] | [12] | [14] | [15] | [18]

COC[C@H](C)N(C(=O)CCl)c1c(C)csc1C
inactive: [1] | [2] | [3] | [4] | [5] | [6] | [7] | [8] | [9] | [10] | [11] | [12] | [13] | [14] | [15] | [16] | [17] | [18] | [19] | [20]

ClCC(Cl)CCl
inactive: [1] | [2] | [3] | [4] | [5] | [6] | [7] | [8] | [9] | [10] | [11] | [12] | [13] | [14] | [15] | [16] | [17] | [18] | [19] | [20]

CCN1CCC2(CC1)COc1cc3c(cc12)N(C(=O)c1ccc(-c2ccc(-c4nnc(C)o4)cc2C)cc1)CC3
inactive: [12] | [17]
active: [1] 18.7 µM | [2] 27.9 µM | [3] 15.3 µM | [4] 27.4 µM | [5] 34.2 µM | [6] 28.5 µM | [7] 18.7 µM | [8] 36 µM | [9] 32.5 µM | [10] 24.4 µM | [11] 33.7 µM | [13] 9.35 µM | [14] 31.1 µM | [15] 27.6 µM | [16] 9.42 µM | [18] 12.5 µM | [19] 5.13 µM | [20] 7.12 µM

OCc1ccco1
active: [19] 29.6 µM
inactive: [1] | [2] | [3] | [4] | [5] | [6] | [7] | [8] | [9] | [10] | [11] | [12] | [13] | [14] | [15] | [16] | [17] | [18] | [20]

C(=NC1CCCCC1)=NC1CCCCC1
inactive: [1] | [2] | [17]
active: [3] 20 µM | [4] 26.1 µM | [5] 34.5 µM | [6] 32.8 µM | [8] 33.5 µM | [9] 35.7 µM | [10] 20 µM | [11] 34.5 µM | [12] 25.1 µM | [13] 11.7 µM | [14] 26.8 µM | [15] 20 µM | [16] 33.2 µM | [18] 32.4 µM | [19] 20 µM | [20] 20 µM
